An excerpt weighted towards active compounds, which were near 7.9% of everything screened.
FMDV antiviral: blocks foot and mouth disease virus | Potency, µM (series often up to 57.9 µM), without a hit: at the top dose activity change, negative = inhibition, actives largely listed as inhibitors | 410,000 tested, 1.2% active | FMDV antiviral cell-based qHTS; calls by dose curve; tested in HEK293T cells; also: read-out not given here; potency is read from the fitted curve at half-maximal effect; nearly all actives have a fitted effect of over 45% in size
HCMV antiviral: blocks human cytomegalovirus replication; HFF cells, HCMV-luciferase reporter, 72 h; hits give low values; activity change, negative = inhibition, % at 57.5 µM; 410,000 tested, 4.5% active; in the data active = activity change below about -60%; inconclusive = no clear call, values can overlap the other calls; inactive = above about -39%
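Two compound doses tested in HFFs infected with HCMV-luciferase, MOI 1 PFU/cell, 72 h at 37C. Lysate luminescence read with OneGlo; data normalized against buffer-only and 10uM Salinomycin inhibitor controls.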
Marburg entry inh: Marburg virus entry inhibition | Marburg virus pseudotyped entry inhibition, cell reporter | Potency, µM (titrated, usually from 37.8 µM), for the others: at the highest dose activity change, negative = inhibition, actives largely listed as inhibitors | 300,000 tested, 1.8% active; calls by dose curve; tested in HEK293 cells; also: potency is read from the fitted curve at half-maximal effect
HCV inh: inhibitors of hepatitis C virus infection; Huh7.5.1 HCVcc-Cre infection, luciferase reporter, 44 h; Potency, µM (series often up to 41.8 µM), for inactives: at the highest dose activity change, negative = inhibition, hits mostly inhibitors; 340,000 tested, 3.4% active; AID 651820; active = well fitted inhibition curve with a large enough effect; inconclusive = small, poorly fitted or top-dose-only effect, or another doubt; inactive = no such curve, though single readings can be large or run the other way; also: potency is read from the fitted curve at half-maximal effect
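Luciferase read-out (15 sec integration) after a 15 min room-temperature substrate step quantifies HCVcc-Cre infection. Cells, 1,000 per well, had compound added 4 h post-plating, then virus at ~0.5 moi, and were cultured 44 h.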
LASV entry inh: inhibitors of Lassa virus binding or cell entry; 300,000 tested, 1.2% active; Lassa virus pseudotype entry inhibition, cell reporter; Potency, µM (doses to about 37.9 µM), without a hit: top-dose activity change, negative = inhibition, actives largely listed as inhibitors; calls by dose curve; tested in HEK293 cells; also: potency is read from the fitted curve at half-maximal effect; nearly all actives have a fitted effect of over 50% in size
Numbers without * were called inactive; ? = inconclusive; · = not tested or not shown; ! = repeats disagree; [ ] = remark or other dose. % is scaled to controls: 0 for no effect and ±100 for the full control effect.

SMILES	FMDV antiviral	HCMV antiviral	Marburg entry inh	HCV inh	LASV entry inh
CCN(C(=O)CCNC(=O)Cn1cnc2ccccc2c1=O)c1cccc(Cl)c1	-11.8%	6.1	6.1%[46.1 µM]	-0.5%	10.0%
C=C[C@@H]1c2cc(C)ccc2N(S(=O)(=O)c2ccc(C)cc2)[C@H](c2ccccc2C(F)(F)F)C1(C#N)C#N	0.0%	-25.3	·	7.0%	·
O=C(c1cc(-c2ccccc2)on1)N1CCOc2ccc(CN3CCN(c4ccccn4)CC3)cc2C1	-1.4%	·	·	·	·
Cc1nc2ccccc2c(=O)n1/N=C/c1ccc(O)cc1	·	-29.7	19.6%	13.3%	-3.2%
Cc1cc(S(=O)(=O)N2CCN(Cc3noc(CCC(=O)N4CCCCC4)n3)CC2)ccc1F	-3.8%	-109.8*	·	·	7.9%[46.1 µM]
O=C(CCCl)Nc1cc(SCCO)cc([N+](=O)[O-])c1	-6.8%	-2.6	5.9%	·	-16.2%[14.3 µM]
C=CCNC(=O)c1sccc1Oc1ccc(F)cc1[N+](=O)[O-]	-16.3%	-36.5	-17.9%[46.1 µM]	-9.7%	3.2%
COc1ccc(N=N/C(=C\O)C(=O)c2cccs2)cc1	-7.8%	-92.5*	-28.7%[46.1 µM]	-9.9%	?
S=c1[nH]nc(-c2ccccc2)n1/N=C/c1ccc(-c2ccccc2Cl)o1	0.0%	?	0.708µM*	-1.8%	0.82µM*
Cc1ccc(-c2nc(NCc3ccco3)c3ccccc3n2)cc1	24.4%	-14.0	1.7%	?	?
CC1(C(=O)NS(=O)(=O)c2ccc(Cl)cc2)CCN1C(=O)CCc1ccccc1 (stereo not given)	-8.3%	-9.0	·	·	·
Cn1c(=O)[nH]c(=O)c2c1nc(SCC(=O)Nc1ccccc1)n2Cc1ccccc1	-15.0%	25.1	·	11.2µM*	·
O=C1C2C3C=CC(C4CC34)C2C(=O)N1/N=C/c1ccc(-c2ccc([N+](=O)[O-])cc2)o1 (stereo not given)	?	0.0	-0.9%[46.1 µM]	12.3%	0.6%
CCCCNC(=O)c1ccc2c(=O)n(CCCOCC)c(=S)[nH]c2c1	5.5%	-4.9	8.1%	5.7%	1.5%
COc1ccc(-c2ccc(OC)c(OC)c2OC)c(OC)c1OC	0.0%	2.3	-15.8%	11.5%	?
CC1CCN(c2c(NCc3ccc(C(=O)N(C)C4CCCCC4)cc3)c(=O)c2=O)CC1	7.7%	-11.2	·	-4.8%	·
Cc1cccc(N2CCN(C(=O)C3CCCCC3)CC2)c1C	·	-37.7	-23.4%	0.9%	-35.3%
CC(=O)c1cccc(Nc2ncnc3c2cnn3C)c1	-9.3%	-11.6	·	·	?
COc1ccccc1-c1cc(C(F)(F)F)nc(S(=O)(=O)CCCC(=O)NCc2ccc(F)cc2)n1	14.1µM*	-98.8*	?	?	?
COc1ccc(N2CCc3c(C)nc4c(OC)cc(OC)cc4c32)c(OC)c1	0.0%	-20.0	11.6µM*	11.2µM*	?
O=C(CCN1C(=O)C2C3CCC(C3)C2C1=O)OCC(=O)c1cccc([N+](=O)[O-])c1 (stereo not given)	-0.2%	0.7	-32.8%	30.3%	-5.7%
Cc1ccc(S(=O)(=O)N(C)C[C@@H]2OCc3ccccc3-c3c(n(C)c4ccccc34)C(=O)N([C@H](C)CO)C[C@@H]2C)cc1	-12.8%	-60.1*	·	·	·
C[C@@]12C(=O)Nc3cc(F)ccc3C(=O)N1[C@H]1c3cc(Br)ccc3OC[C@@H]1[C@@H]2c1ccccc1	?	-30.7	·	?	·
CC(=O)NCCNc1ncnc2ccc(-c3ccc(C(=O)N(C)C)cc3)cc12	-6.6%	·	·	·	·
Cc1ccc(S(=O)(=O)N2CCCC(C(=O)Nc3ccc(C(=O)O)cc3)C2)cc1Cl (stereo not given)	18.5%	?	-11.0%	2.7%	12.4%[46.1 µM]
SMILES	FMDV antiviral	HCMV antiviral	Marburg entry inh	HCV inh	LASV entry inh
O=S(=O)(c1ccc(N2CCC(c3ccc(Cl)cc3)=N2)cc1)N(CCO)CCO	-11.5%	-27.1	-7.7%	13.8%	-11.6%
C=C1CCN(C(C)C(=O)O)S(=O)(=O)c2ccccc21 (stereo not given)	62.9%	26.7	·	1.41µM*	·
O=C(N/N=C/c1ccccc1F)c1ccccc1OCc1ccccc1	7.3%	7.9	-5.7%[46.1 µM]	10µM*	-0.6%[46.1 µM]
CCN(CC)c1ccc(-c2nn3c(-c4n[nH]c5c4CCC5)nnc3s2)cc1	-26.7%	35.0	?	7.94µM*	?
Cc1cc(C)c(NC(=O)CNC(=O)Cc2ccc(S(=O)(=O)N3CCOCC3)s2)c(C)c1	-5.1%	10.4	·	-3.7%	·
CCOC(=O)c1ccc(NC(=O)c2ccc3c(c2)C(=O)N(Cc2cccnc2)C3=O)cc1	17.8µM*	11.1	·	7.7%	·
O=C(NCCN1Cc2ccccc2OC(c2ccccc2F)C1)c1ccco1 (stereo not given)	-12.1%	·	·	·	·
COc1ccc(-c2csc(NC(=O)c3ccoc3C)n2)cc1	-8.5%	?	-5.0%[46.1 µM]	11.2µM*	?
CNc1cc(OC)c(C(=O)N[C@H]2CCN(Cc3ccccc3)[C@H]2C)cc1Cl	-17.4%	·	·	·	·
CCc1nc(Nc2ccc(F)cc2)c2oc3ccccc3c2n1	?	-22.6	·	10µM*	·
CC(C)c1ccc(CNc2nc(NCC3CC3)nc3ccsc23)cc1	?	-61.9*	·	·	·
FC(F)(F)c1cccc(Nc2c3c(nc4ccc(Cl)cc24)CCC3)c1	-8.2%	-76.2*	?	·	?
Cc1ccc(C)c(-n2nnnc2Sc2nnnn2-c2ccccc2)c1	15.8µM*	-97.4*	14.6µM*	11.2µM*	?
Cc1nc2ccc(NS(=O)(=O)c3ccc(Br)cc3)cc2s1	-4.8%	-60.0*	·	?	·
COc1ccccc1CCn1c(=O)c(-c2ccc(F)cc2)nc2cncnc21	-5.0%	·	·	·	·
COc1cccc(-c2nnc(NC(=O)c3ccc(S(=O)(=O)N4CCOCC4)cc3)o2)c1	-21.4%	·	?	12.6µM*	?
CCCCCCCc1cc2ccccc2c2c(C(=O)OCC)c(C(=O)OCC)c(C(=O)OCC)n12	·	·	-5.4%[14.2 µM]	·	·
COc1ccc(S(=O)(=O)N(C)C[C@H]2Oc3ccc(NC(=O)Nc4c(C)noc4C)cc3C(=O)N([C@H](C)CO)C[C@@H]2C)cc1	-12.7%	9.2	·	1.4%	·
CCCN(CC(=O)Nc1ccc(F)c(F)c1F)CC(=O)Nc1c(C)n(C)n(-c2ccccc2)c1=O	?	-68.8*	21.2%	-13.6%	4.4%
CCn1cc(/C=C(\NC(=O)c2ccccc2)C(=O)NCCN2CCOCC2)c2ccccc21	0.0%	-18.5	·	·	·
Cc1ccc(N2CN=c3s/c(=C/c4cccnc4)c(=O)n3C2)cc1	·	·	-20.5%[46.1 µM]	·	·
CCCC(=O)NC(c1ccco1)c1cc(Cl)c2cccnc2c1O (stereo not given)	-4.2%	-98.1*	?	11.2µM*	?
Nc1nonc1C(=O)NCCNCc1cc(Br)ccc1OCc1ccccc1F	?	-61.6*	?	10µM*	-19.2%
O=C(CSc1nncn2c1cc1sccc12)Nc1ccccc1C(F)(F)F	-11.2%	-72.7*	·	·	7.9%[46.1 µM]
Cc1cnc(-n2ncc(C(=O)N(C)CC3CCCN(C)C3)c2C2CC2)nc1-c1cccs1 (stereo not given)	-15.8%	·	·	·	·

Compound activity: PubChem, National Center for Advancing Translational Sciences (NCATS)
